Assay [1] deals with Plasmodium falciparum Sir2 (PF13_0152, Sir2A). Kind of assay: pfSir2 binders on small-molecule microarrays, primary screen, biochemical, small-molecule microarray, 635 nm fluorescence (AID 1098).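 Note: score merges spot fluorescence intensity with its signal-to-noise ratio.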 The following applies: small-molecule microarray binding, fluorescence 635 nm; higher = more signal.
Assay [2] is described as follows: small-molecule microarray binders of probe aDKK1, primary screen, biochemical, biotinylated probe, 635/667 nm fluorescence (AID 1099).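 Note: score merges 667nm spot fluorescence with signal to noise across triplicate slides; reference of the scale not given here.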 The following applies: higher = more signal.
Assay [3] in a line: small-molecule microarray binders of probe aCHRDL2, primary screen, biochemical, biotinylated probe, 635/667 nm fluorescence (AID 1100). The following applies: higher = more signal.
Assay [4] in a line: splicing luciferase reporter signal modulators, primary screen, spliceosome inhibition project, cell-based, HEK293, splice +/- reporter (AID 1101).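 Note: HEK293 cells carrying a splicing-competent luciferase reporter gene; test concentration not given here.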 The following applies: luminescence, 24 h, higher = more signal, called active from +8 up or from −8 down. (In general: In a reporter assay the amount or activity of a reporter protein is the signal.)
The target of assay [5] is Fibroblast growth factor 10 (Homo sapiens) (UniProt O15520). Description: FGF10 binders on small-molecule microarrays, primary screen, biochemical, small-molecule microarray, 635 nm fluorescence (AID 1102). The following applies: FGF10 binding, fluorescence 635 nm, higher = more signal.
The test system of assay [6] is glycogen synthase kinase-3 (GSK3A per assay name; protocol says GSK3B). Description: GSK3 binders on small-molecule microarrays, primary screen, biochemical, small-molecule microarray, 635 nm fluorescence, GSK3A (AID 1103). Note: the record names both GSK3A and GSK3B. The following applies: small-molecule microarray binding, fluorescence 635 nm; higher = more signal.
The target of assay [7] is Epidermal growth factor receptor (Homo sapiens) (UniProt P00533). Kind of assay: EGFR binders on small-molecule microarrays, primary screen, biochemical, small-molecule microarray, 635 nm fluorescence (AID 1104).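 Note: score merges 667 nm emission intensity with spot signal to noise over triplicate slides.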 The following applies: EGFR binding, higher = more signal.
In assay [8] the target is Follistatin-related protein 3 (Homo sapiens) (UniProt O95633). Description: FSTL3 binders on small-molecule microarrays, primary screen, biochemical, small-molecule microarray, 635 nm fluorescence (AID 1105).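 Note: score merges emission near 667 nm and signal to noise per printed spot across three slides.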 The following applies: FSTL3 binding, higher = more signal.
The target in assay [9] is Dickkopf-related protein 1 (Homo sapiens) (UniProt O94907). Description: DKK1 binders on small-molecule microarrays, primary screen, biochemical, small-molecule microarray, 635 nm fluorescence scan (AID 1106).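 Note: score merges emission near 667 nm with signal to noise over three replicate slides.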 The following applies: DKK1 binding, higher = more signal.
Assay [10] deals with Inhibin beta A chain (activin A). Description: INHBA (activin A) binders on microarrays, primary screen, biochemical, small-molecule microarray, 635 nm fluorescence scan (AID 1107).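 Note: mouse activin A protein probed at 4.33 µg/mL on printed slides; score merges bound-protein fluorescence near 667 nm with spot signal-to-noise.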 The following applies: small-molecule microarray binding, higher = more signal.

The record followed here is PubChem BioAssay.

Structures are written as SMILES. Activity calls are given as the source filed them.

Dickkopf-related protein 1 (Homo sapiens), sequence (O94907 whole entry, looked up): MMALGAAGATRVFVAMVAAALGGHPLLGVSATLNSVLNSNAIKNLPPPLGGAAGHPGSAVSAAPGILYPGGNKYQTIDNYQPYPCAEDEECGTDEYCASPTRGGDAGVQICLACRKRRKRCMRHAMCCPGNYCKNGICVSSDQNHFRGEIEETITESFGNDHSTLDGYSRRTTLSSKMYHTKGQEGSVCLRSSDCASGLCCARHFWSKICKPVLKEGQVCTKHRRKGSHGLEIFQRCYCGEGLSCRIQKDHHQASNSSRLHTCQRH
Epidermal growth factor receptor (Homo sapiens), sequence (P00533 whole entry, looked up): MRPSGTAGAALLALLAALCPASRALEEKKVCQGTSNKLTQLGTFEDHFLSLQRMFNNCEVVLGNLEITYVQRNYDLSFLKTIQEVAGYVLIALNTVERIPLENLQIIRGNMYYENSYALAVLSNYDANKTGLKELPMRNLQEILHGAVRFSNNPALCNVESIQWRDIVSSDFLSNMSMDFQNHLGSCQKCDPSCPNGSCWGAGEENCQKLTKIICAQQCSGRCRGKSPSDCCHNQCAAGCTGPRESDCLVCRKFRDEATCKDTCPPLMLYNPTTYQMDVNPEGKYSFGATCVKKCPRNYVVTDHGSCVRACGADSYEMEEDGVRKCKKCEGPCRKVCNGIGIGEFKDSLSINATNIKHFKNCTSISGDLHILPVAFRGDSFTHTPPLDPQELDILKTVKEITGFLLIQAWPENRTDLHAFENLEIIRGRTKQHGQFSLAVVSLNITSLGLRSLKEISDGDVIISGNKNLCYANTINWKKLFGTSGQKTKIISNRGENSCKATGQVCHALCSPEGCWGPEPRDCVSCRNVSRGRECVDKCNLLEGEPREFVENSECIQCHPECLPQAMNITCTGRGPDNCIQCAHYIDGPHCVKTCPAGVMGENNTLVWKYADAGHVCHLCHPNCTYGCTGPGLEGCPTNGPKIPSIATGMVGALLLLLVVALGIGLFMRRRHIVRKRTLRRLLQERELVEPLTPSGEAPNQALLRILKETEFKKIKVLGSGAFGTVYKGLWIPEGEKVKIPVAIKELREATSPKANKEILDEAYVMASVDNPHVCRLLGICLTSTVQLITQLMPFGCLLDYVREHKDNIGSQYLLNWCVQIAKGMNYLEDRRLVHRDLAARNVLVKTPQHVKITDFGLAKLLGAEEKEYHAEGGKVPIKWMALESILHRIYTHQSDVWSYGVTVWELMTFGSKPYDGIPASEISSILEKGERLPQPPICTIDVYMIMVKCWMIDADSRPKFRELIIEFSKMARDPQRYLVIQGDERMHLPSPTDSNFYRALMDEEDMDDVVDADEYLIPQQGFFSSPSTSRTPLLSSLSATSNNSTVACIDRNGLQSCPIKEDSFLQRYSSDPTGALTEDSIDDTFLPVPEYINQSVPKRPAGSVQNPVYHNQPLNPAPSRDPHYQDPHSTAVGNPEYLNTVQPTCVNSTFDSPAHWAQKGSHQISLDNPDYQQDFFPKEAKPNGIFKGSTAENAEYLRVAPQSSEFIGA
Follistatin-related protein 3 (Homo sapiens), sequence (O95633 whole entry, looked up): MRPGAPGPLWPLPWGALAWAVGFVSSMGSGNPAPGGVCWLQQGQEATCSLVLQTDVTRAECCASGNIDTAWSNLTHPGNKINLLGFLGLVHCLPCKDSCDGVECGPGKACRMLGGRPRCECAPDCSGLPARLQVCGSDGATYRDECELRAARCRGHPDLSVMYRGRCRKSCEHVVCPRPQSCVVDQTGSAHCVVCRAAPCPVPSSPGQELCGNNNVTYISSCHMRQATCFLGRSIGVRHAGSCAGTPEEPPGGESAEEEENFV
Fibroblast growth factor 10 (Homo sapiens), sequence (O15520 whole entry, looked up): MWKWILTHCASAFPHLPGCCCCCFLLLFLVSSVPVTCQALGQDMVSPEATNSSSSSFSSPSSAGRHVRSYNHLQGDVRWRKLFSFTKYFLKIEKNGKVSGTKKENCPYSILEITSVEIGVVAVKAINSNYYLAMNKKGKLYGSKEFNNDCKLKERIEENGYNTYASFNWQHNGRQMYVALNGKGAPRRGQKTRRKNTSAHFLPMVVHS

Take `CC(C)CNC(=O)[C@@]1(C)c2ccccc2C(=O)N(Cc2ccccc2)[C@H]1c1ccc(CO)cc1`: the composite z-score in assay [1] is 0.651; in [2] it was 0.569; in assay [3], 1.19; in assay [5] it was -1.21; in [6], -1.01; in assay [7], -1.56. Besides, the values for the composite z-score in [8], in assay [9] and in [10] were -2.11, -1.88 and -1.02, respectively. For the same molecule, the z-score in assay [4] was 0.622 (inactive).
With `C[N+](C)(C)CCCCNC(=O)[C@H]1C[C@H]2C(=O)NCC(=O)N2[C@H]1c1ccc(O)cc1`, the composite z-score in assay [1] is 1.29; in assay [2], 0.0645; in [3], -0.31; in [5] it was 1.42; in [6] it was 1.35; in assay [7], 1.12. The results for the composite z-score in assay [8], in assay [9] and in [10] were 1.44, 1.47 and 0.952, respectively. Moreover, the z-score in assay [4] is -1.01 (inactive).
As to `Cc1ccc(N2C(=O)c3ccccc3[C@](C)(C(=O)NC(C)C)[C@@H]2c2ccc(CO)cc2)nc1`, the composite z-score was 0.118 in assay [1]; -0.0537 in assay [2]; 1.04 in [3]; -1.22 in assay [5]; -0.738 in [6]; -1.21 in assay [7]. Besides, the composite z-score is -2.01 in assay [8], -1.63 in assay [9] and -2.54 in assay [10]. Also, the z-score in assay [4] was 0.415 (inactive).
In the case of `COc1ccc(C(=O)Nc2ccc(CN3C(=O)[C@@]4(O[C@@H](CC(=O)N5Cc6ccccc6C[C@H]5CO)[C@H]([Si](C)(C)c5ccc(OC)cc5)[C@H]4C)c4ccccc43)cc2)cc1`, the composite z-score in assay [1] is 1.33; in [2] it was -0.351; in [3] it was -0.342; in [5] it was 1.01; in [6] it was 0.81; in assay [7], 1.05. In addition, the composite z-score stood at 1.19 in assay [8], 0.628 in assay [9] and 0.673 in assay [10]. Besides, the z-score in assay [4] is -1.29 (inactive).
As to `C=CC[C@]1(C(=O)N2CCOCC2)N=C(c2ccc(OCCCO)cc2)O[C@H]1c1ccccc1CN=[N+]=[N-]`, the composite z-score in assay [1] was 1.55; in assay [2], 0.0557; in [3] it was 0.948; in assay [5], 1.24; in assay [6] it was 0.0251; in assay [7], -0.124. For the same molecule, the composite z-score is 0.879 in assay [8], -0.121 in assay [9] and 0.58 in [10]. The z-score in assay [4] is -0.244 (inactive).
Take `CC(C)C[C@@H]1NC(=O)[C@@H]2C[C@H](C(=O)NCCCC[N+](C)(C)C)[C@H](c3cccc(OCCO)c3)N2C1=O`: the composite z-score in assay [1] is 1.66; in assay [2], -0.184; in [3] it was -0.103; in assay [5] it was 0.59; in assay [6], 0.914; in assay [7] it was 0.357. In addition, the composite z-score is 1.31 in assay [8], 1.95 in assay [9] and 0.88 in assay [10]. Besides, in assay [4], the z-score is -0.44 (inactive).
Regarding `COCC(=C=CC[C@@H](O)c1ccccc1OCCO)C[C@@H](O)c1ccccn1`, the composite z-score was 0.378 in assay [1]; -0.0661 in assay [2]; -0.0356 in assay [3]; 0.457 in [5]; 0.207 in assay [6]; -0.0982 in assay [7]. Besides, the composite z-score in [8] stood at 0.322; in [9], 0.0514; in assay [10] it was 0.639. The z-score in assay [4] was 0.141 (inactive).
For `C=CCOC(=O)[C@H]1[C@@H]2C(=O)O[C@@H](c3ccccc3)[C@@H](c3ccccc3)N2[C@@H](c2ccc(OCCOC(=O)[C@H]3C[C@H]4C(=O)N[C@@H](CCCCN(C)C)C(=O)N4[C@H]3c3ccc(O)cc3)cc2)[C@]12C(=O)Nc1ccccc12`, the composite z-score amounted to 0.436 in [1]; 0.638 in assay [2]; 0.4 in [3]; 1 in assay [5]; 0.957 in assay [6]; 0.606 in assay [7]. For the same molecule, the composite z-score turned out to be 1.4 in [8], 0.805 in assay [9] and 1.04 in [10]. In assay [4], the z-score was -0.226 (inactive).
Consider `C[C@]12C(=O)N(CCCCCO)[C@@H]3C(=O)N(c4ccc(Cl)cc4)CC=CC31O[C@@H]1/C=C\CCCOC(=O)C12` (stereo not given in full), for which the composite z-score in assay [1] was 0.677; in [2] it was -0.131; in assay [3] it was 0.557; in assay [5] it was -1.21; in assay [6], -1.82; in [7], -1.22. Further, the values for the composite z-score in assay [8], in assay [9] and in [10] were -0.934, -1.19 and -0.0839, respectively. Further, the z-score in [4] was -0.0628 (inactive).
For `CC(C)N1CC=CC23O[C@@H]4C=CCOC(=O)[C@@H]4[C@H]2C(=O)N(CCCCCCO)[C@@H]3C1=O` (stereo not given in full), the composite z-score was 1.99 in assay [1]; -0.284 in [2]; 0.143 in assay [3]; 0.636 in assay [5]; -0.826 in [6]; -0.997 in assay [7]. Also, the composite z-score in assay [8] is -0.483; in [9] it was -0.959; in [10], 0.741. Moreover, in assay [4], the z-score was -0.594 (inactive).
`Cc1ccc(S[C@]2(C(=O)O)CC(=O)N(C3CCCCC3)[C@@H]2c2ccc(CO)cc2)cc1`: the composite z-score in assay [1] is 1.37; in assay [2] it was -0.0047; in assay [3], 0.571; in assay [5], -0.256; in [6] it was 0.739; in assay [7] it was -0.172. In addition, the figures for the composite z-score in assay [8], in assay [9] and in assay [10] were -0.365, 0.234 and 0.378, respectively. In addition, in assay [4], the z-score was 0.134 (inactive).
Turning to `O=C(N1CCOCC1)[C@@]1(CCS(=O)(=O)c2ccccc2)COC(c2ccc(OCCCO)cc2)=N1`, the composite z-score in assay [1] was 0.495; in assay [2], 0.0641; in assay [3], 0.691; in [5] it was 0.94; in assay [6], 0.443; in [7], -0.935. Besides, the composite z-score in assay [8] is -0.827; in assay [9], -0.899; in [10] it was -0.704. Moreover, the z-score in assay [4] was 0.122 (inactive).
`C[N+](C)(C)CCCC[C@@H]1NC(=O)[C@@H]2C[C@H](C(=O)O)[C@H](c3cccc(OCCO)c3)N2C1=O`: the composite z-score in [1] is 1.53; in assay [2], -0.066; in [3], 0.667; in [5], 0.11; in assay [6], -0.144; in assay [7], -0.188. The composite z-score is -0.492 in assay [8], 0.503 in assay [9] and 0.146 in assay [10]. The z-score in assay [4] was -0.11 (inactive).
Consider `COc1cc(C(O)C2C=CC3C(=O)NC(=O)C3N2Nc2ccc(Cl)cc2Cl)cc(OC)c1OC` (stereo not given), for which the composite z-score in assay [1] is 1.18; in assay [2], 0.88; in assay [3], 1.12; in assay [5] it was 0.746; in assay [6] it was 0.189; in assay [7] it was -0.0874. Further, the composite z-score in assay [8] was 1.28; in assay [9] it was -0.675; in assay [10], 1.11. Further, the z-score in assay [4] was 0.734 (inactive).
